Laboratory results as given in PubChem BioAssay (EPA / NIEHS).
Inconclusive results are not listed. Some structures have more than one record in an assay (separate samples or runs), and their calls can disagree. Calls of active or inactive are those of the source. How the source made its calls, unless noted: active means hit-call score of the fitted dose curve at least 0.9, where 1 is the maximum; inactive means score below 0.9.

Tests used:
[1] = biological target: Glucocorticoid receptor (Homo sapiens) (UniProt P04150); test: ATG_GR_TRANS: Attagene TRANS-FACTORIAL HepG2 Assay for human Glucocorticoid Receptor (GR) (AID 2282978; active means hit-call score of the fitted dose curve at least 0.9, where 1 is the maximum;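 further: activators score as hits since higher reporter transcript over DMSO is fitted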); settings: HepG2 Attagene TRANS GR reporter, mRNA transcription
Sequence of Glucocorticoid receptor (Homo sapiens) (P04150 whole entry, looked up): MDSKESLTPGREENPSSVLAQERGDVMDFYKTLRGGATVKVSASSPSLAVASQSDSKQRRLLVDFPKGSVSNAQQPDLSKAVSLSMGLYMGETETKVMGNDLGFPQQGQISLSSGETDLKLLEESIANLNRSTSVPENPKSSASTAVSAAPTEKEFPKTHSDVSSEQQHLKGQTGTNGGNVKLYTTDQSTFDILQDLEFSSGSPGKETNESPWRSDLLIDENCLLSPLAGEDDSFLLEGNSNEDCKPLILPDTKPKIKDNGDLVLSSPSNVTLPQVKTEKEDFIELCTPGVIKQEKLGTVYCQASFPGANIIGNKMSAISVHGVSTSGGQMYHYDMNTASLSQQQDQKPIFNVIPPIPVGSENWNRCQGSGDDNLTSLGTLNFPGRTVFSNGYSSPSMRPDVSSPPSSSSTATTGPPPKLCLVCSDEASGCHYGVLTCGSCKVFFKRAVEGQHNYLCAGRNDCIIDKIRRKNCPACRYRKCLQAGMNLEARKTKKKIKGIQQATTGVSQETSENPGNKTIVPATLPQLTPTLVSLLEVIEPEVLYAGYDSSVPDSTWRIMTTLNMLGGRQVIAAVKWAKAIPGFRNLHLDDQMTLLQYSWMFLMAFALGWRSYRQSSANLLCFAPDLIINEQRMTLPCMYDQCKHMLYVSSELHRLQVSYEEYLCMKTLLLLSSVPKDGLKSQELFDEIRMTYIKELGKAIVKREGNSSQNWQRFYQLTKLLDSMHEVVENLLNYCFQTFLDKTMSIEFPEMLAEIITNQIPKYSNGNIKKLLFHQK
Procedure, shortened: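 After 24 h incubation with test chemical, transfected HepG2 cells were lysed for RNA; reporter cDNA was amplified, FAM-labelled, HpaI-digested and sized on a capillary analyser. Signal gain relative to DMSO was scored.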

[2] = biological target: Bile acid receptor (Homo sapiens) (UniProt Q96RI1); test: ATG_FXR_TRANS: Attagene TRANS-FACTORIAL HepG2 Assay for Farnesoid X Receptor (FXR) (AID 2282979; active means hit-call score of the fitted dose curve at least 0.9, where 1 is the maximum;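 further: hits raise reporter mRNA above DMSO so AC50 marks FXR activation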); settings: HepG2 Attagene TRANS FXR-GAL4 reporter transcription
Sequence of Bile acid receptor (Homo sapiens) (Q96RI1 whole entry, looked up, the tested form may be a part): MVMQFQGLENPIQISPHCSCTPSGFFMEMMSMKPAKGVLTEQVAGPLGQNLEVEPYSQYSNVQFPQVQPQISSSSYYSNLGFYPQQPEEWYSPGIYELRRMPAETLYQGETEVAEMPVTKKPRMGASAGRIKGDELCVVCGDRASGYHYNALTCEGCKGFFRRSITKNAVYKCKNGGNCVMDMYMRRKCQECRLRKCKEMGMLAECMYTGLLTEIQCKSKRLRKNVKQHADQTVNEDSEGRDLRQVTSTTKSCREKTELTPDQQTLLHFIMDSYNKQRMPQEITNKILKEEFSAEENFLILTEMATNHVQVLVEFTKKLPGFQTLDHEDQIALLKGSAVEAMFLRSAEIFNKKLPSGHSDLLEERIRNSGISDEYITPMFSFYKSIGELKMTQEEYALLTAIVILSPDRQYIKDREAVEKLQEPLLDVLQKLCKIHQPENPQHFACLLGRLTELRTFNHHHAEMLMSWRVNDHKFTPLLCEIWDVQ
Procedure, shortened: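 Transient transfection of HepG2 with multiplexed GAL4-UAS reporter units; exogenous FXR-GAL4 chimera. Dose 24 h → TriZol RNA → oligo(dT) RT → PCR, 6-FAM primer extension, HpaI cut → CE. Gain vs DMSO.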

[3] = biological target: Oxysterols receptor LXR-alpha (Homo sapiens) (UniProt Q13133); test: ATG_LXRa_TRANS: Attagene TRANS-FACTORIAL HepG2 Assay for human Liver X Receptor alpha (LXRa) (AID 2282980; active means hit-call score of the fitted dose curve at least 0.9, where 1 is the maximum); settings: HepG2 Attagene TRANS reporter, LXRa transactivation
Procedure, shortened: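 Transfect HepG2 with GAL4-UAS multiplex reporter constructs (TRANS format, chimeric receptor-GAL4); treat 24 h; extract RNA, reverse-transcribe, PCR-amplify, FAM-label, HpaI-digest; resolve fragments by capillary electrophoresis. Upward response vs DMSO.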

[4] = biological target: Oxysterols receptor LXR-beta (Homo sapiens) (UniProt P55055); test: ATG_LXRb_TRANS: Attagene TRANS-FACTORIAL HepG2 Assay for human Liver X Receptor beta (LXRb) (AID 2282981; active means hit-call score of the fitted dose curve at least 0.9, where 1 is the maximum); settings: HepG2 Attagene TRANS GAL4-LXRb reporter, mRNA
Sequence of Oxysterols receptor LXR-beta (Homo sapiens) (P55055 whole entry, looked up, the tested form may be a part): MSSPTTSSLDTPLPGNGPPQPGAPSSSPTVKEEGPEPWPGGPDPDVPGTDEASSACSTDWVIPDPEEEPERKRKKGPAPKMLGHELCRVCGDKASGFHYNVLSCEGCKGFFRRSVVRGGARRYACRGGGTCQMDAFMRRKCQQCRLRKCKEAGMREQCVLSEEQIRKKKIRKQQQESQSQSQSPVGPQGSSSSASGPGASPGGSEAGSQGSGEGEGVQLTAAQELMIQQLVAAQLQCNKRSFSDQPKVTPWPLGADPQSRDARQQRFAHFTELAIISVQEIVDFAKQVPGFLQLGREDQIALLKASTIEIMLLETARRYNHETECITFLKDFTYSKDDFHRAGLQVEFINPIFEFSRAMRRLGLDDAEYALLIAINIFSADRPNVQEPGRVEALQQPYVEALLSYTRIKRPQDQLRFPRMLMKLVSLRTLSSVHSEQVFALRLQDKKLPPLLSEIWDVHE
Procedure, shortened: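 Transient transfection HepG2 (multiplexed RTUs, GAL4-UAS); NR-Gal4 chimera; 24 h exposure; RNA → RT-PCR → 6-FAM primer extension → HpaI → CE; increase vs DMSO.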

[5] = ATG_M_06_TRANS: Attagene TRANS-FACTORIAL HepG2 Assay for M06 Transcription Factor (Internal Marker) (AID 2282983; active means hit-call score of the fitted dose curve at least 0.9, where 1 is the maximum); settings: HepG2 Attagene TRANS M06 internal marker reporter
Procedure, shortened: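 Transfect HepG2 with MRTUs → dose compounds 24 h → isolate RNA, oligo(dT) RT → PCR with reporter primers → 6-FAM primer extension → HpaI digest → CE fragment analysis. Positive direction vs DMSO.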

[6] = ATG_M_32_TRANS: Attagene TRANS-FACTORIAL HepG2 Assay for M32 Transcription Factor (Internal Marker) (AID 2282984; active means hit-call score of the fitted dose curve at least 0.9, where 1 is the maximum;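 further: transcript level of a background control reporter unit measured by RT-PCR and capillary electrophoresis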); settings: HepG2 Attagene TRANS M32 internal marker reporter
Procedure, shortened: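 Measures reporter mRNA induction in human HepG2 liver cells after 24 h chemical treatment. Transcripts from transiently transfected GAL4-UAS reporter units are amplified, fluorescently labelled and sized by capillary electrophoresis; gain of signal relative to DMSO.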

[7] = biological target: Nuclear receptor subfamily 4 group A member 2 (Homo sapiens) (UniProt P43354); test: ATG_NURR1_TRANS: Attagene TRANS-FACTORIAL HepG2 Assay for human Nuclear Receptor Related Protein 1 (NURR1) (AID 2282985; active means hit-call score of the fitted dose curve at least 0.9, where 1 is the maximum); settings: HepG2 Attagene TRANS reporter, mRNA readout
Sequence of Nuclear receptor subfamily 4 group A member 2 (Homo sapiens) (P43354 whole entry, looked up, the tested form may be a part): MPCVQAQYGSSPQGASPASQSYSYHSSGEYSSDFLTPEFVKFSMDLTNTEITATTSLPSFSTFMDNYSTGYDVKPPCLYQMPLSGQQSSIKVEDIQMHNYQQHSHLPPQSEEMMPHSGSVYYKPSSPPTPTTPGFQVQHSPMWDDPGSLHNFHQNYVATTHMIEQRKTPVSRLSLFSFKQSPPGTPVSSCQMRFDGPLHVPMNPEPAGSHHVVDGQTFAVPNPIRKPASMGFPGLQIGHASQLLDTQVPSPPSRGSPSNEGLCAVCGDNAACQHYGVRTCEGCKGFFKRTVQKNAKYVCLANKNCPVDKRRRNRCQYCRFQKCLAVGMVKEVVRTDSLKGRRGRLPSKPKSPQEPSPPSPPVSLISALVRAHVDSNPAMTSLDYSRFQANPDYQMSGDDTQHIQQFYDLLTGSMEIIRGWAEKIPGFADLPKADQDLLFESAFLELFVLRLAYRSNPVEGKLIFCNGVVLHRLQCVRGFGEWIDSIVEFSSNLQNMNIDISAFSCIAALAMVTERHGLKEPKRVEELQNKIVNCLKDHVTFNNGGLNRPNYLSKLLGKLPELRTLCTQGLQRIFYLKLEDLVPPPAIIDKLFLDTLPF
Procedure, shortened: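 Transient transfection of HepG2, human liver cells, with multiple GAL4-UAS reporter transcription units. Cells dosed 24 h, RNA isolated, reverse-transcribed, PCR-amplified, FAM-labelled, HpaI-digested, sized by capillary electrophoresis. DMSO served as negative control.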

[8] = biological target: Transcriptional activator Myb (Homo sapiens) (UniProt P10242); test: ATG_Myb_CIS: Attagene CIS-FACTORIAL HepG2 Assay for human Myeloblastosis (Myb) Proto-Oncogene Transcription Factor (AID 2282986); settings: HepG2 Attagene CIS-FACTORIAL Myb reporter transcription; actives raise or lower the signal
Sequence of Transcriptional activator Myb (Homo sapiens) (P10242 whole entry, looked up): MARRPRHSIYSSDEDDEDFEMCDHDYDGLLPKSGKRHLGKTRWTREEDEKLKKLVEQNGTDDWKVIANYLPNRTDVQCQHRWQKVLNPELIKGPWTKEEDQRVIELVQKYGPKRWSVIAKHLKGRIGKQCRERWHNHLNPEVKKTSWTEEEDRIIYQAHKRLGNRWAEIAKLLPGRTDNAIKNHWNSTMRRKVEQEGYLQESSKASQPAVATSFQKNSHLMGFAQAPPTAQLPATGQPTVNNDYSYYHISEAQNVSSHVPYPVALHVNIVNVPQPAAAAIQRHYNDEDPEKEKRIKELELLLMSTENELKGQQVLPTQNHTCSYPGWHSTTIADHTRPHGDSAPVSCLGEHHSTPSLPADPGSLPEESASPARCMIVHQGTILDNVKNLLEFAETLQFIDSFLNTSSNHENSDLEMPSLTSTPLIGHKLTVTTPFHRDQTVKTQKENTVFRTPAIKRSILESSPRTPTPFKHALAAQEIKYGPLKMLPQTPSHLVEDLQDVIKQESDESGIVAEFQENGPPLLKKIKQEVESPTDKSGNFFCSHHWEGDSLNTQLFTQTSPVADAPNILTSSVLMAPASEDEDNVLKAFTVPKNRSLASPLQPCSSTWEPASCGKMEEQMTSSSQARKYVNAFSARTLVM
Procedure, shortened: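 After 24 h of compound dosing, total RNA from transfected HepG2 cells is reverse-transcribed and the reporter sequences amplified, labeled and separated by capillary electrophoresis. Values come from bidirectional fitting against DMSO.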

[9] = biological target: Nuclear respiratory factor 1 (Homo sapiens) (UniProt Q16656); test: ATG_NRF1_CIS: Attagene CIS-FACTORIAL HepG2 Assay for human Nuclear Respiratory Factor 1 (NRF1) Orphan Gene (AID 2282987); settings: HepG2 NRF1 cis-element reporter, Attagene multiplex; actives raise or lower the signal
Sequence of Nuclear respiratory factor 1 (Homo sapiens) (Q16656 whole entry, looked up): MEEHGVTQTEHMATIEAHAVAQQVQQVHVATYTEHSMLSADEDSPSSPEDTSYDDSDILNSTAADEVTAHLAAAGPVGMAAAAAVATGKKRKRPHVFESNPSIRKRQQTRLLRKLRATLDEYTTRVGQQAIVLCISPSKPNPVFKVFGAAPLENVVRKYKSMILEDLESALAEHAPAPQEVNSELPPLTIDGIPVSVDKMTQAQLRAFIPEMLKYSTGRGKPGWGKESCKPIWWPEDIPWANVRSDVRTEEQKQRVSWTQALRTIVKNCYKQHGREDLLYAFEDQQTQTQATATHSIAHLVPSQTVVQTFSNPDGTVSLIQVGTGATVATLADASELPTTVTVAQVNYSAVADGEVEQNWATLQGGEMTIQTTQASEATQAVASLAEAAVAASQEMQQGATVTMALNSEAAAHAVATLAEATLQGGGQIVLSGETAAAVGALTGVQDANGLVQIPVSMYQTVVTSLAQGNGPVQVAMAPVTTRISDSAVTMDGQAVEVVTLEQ
Procedure, shortened: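 Measured: fluorescent reporter-specific RT-PCR products from transfected HepG2 cells, separated by capillary electrophoresis. Exposure lasted 24 h. Analysis used bidirectional curve fitting with DMSO as negative control.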

[10] = ATG_NFI_CIS: Attagene CIS-FACTORIAL HepG2 Assay for human Nuclear Factor I (NFI) (AID 2282989); settings: HepG2 cis-regulatory reporter, NFI response element transcription; actives raise or lower the signal
Procedure, shortened: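 Transient MRTU transfection of HepG2 → 24 h chemical dosing → total RNA, oligo(dT) RT → PCR, 6-FAM primer extension, HpaI cut → capillary electrophoresis. Endpoint fitted bidirectionally relative to DMSO.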

[11] = ATG_NF_kB_CIS: Attagene CIS-FACTORIAL HepG2 Assay for human Nuclear Factor Kappa B (NF-kB) (AID 2282991); settings: HepG2 Attagene cis-factorial NF-kB reporter mRNA; actives raise or lower the signal
Procedure, shortened: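 Fluorescence of labelled RT-PCR products separated by capillary electrophoresis gives reporter mRNA levels from transfected HepG2 cells exposed 24 h; values are fitted in both directions relative to DMSO.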

[12] = ATG_Oct_MLP_CIS: Attagene CIS-FACTORIAL HepG2 Assay for human Octamer-Binding Transcription Factor (Oct) (AID 2282993); settings: HepG2 Attagene cis-factorial Oct reporter, mRNA; actives raise or lower the signal
Procedure, shortened: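 Transient MRTU transfection of HepG2 → 24 h compound treatment → RNA isolation, reverse transcription, PCR → 6-FAM primer extension, HpaI digest → capillary electrophoresis. Activity fitted both directions against DMSO.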

[13] = biological target: Cellular tumor antigen p53 (Homo sapiens) (UniProt P04637); test: ATG_p53_CIS: Attagene CIS-FACTORIAL HepG2 Assay for human p53 Transcription Factor (AID 2282994); settings: HepG2 p53 cis-element reporter, Attagene mRNA; actives raise or lower the signal
Sequence of Cellular tumor antigen p53 (Homo sapiens) (P04637 whole entry, looked up): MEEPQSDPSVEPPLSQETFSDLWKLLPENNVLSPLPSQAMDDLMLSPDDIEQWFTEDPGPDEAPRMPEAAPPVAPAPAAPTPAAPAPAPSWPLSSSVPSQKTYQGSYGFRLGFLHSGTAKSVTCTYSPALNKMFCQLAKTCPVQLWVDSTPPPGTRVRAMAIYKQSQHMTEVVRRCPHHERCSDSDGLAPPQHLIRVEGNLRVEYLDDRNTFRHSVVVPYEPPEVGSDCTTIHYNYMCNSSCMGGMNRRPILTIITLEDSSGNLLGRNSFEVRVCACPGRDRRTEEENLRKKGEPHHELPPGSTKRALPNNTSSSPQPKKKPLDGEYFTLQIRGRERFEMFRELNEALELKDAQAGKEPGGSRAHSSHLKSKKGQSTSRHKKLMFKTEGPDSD
Procedure, shortened: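 Multiplexed reporter mRNA assay in human HepG2 liver cells; cis-regulated units report endogenous factor activity. Values come from bidirectional curve fitting against DMSO negative control after 24 h treatment.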

[14] = BSK_3C_TissueFactor: BioMAP Diversity Plus: 3C Assay for Tissue Factor Biomarker Activity (AID 2282997); settings: BioMAP 3C HUVEC, tissue factor biomarker readout; actives raise or lower the signal
Procedure, shortened: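 ELISA read-out of Tissue Factor levels on human umbilical vein endothelium collected 24 h after chemical dosing. Gain or loss of signal was fitted relative to DMSO.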

[15] = BSK_3C_uPAR: BioMAP Diversity Plus: 3C Assay for Urokinase-type plasminogen activator receptor (uPAR) Biomarker Activity (AID 2282998); settings: BioMAP 3C HUVEC, uPAR biomarker ELISA; actives raise or lower the signal
Procedure, shortened: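 ELISA readout of uPAR on human vascular endothelium (umbilical vein primary cells), taken 24 h after chemical dosing. Increases and decreases are both fitted relative to DMSO vehicle.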

[16] = BSK_3C_VCAM1: BioMAP Diversity Plus: 3C Assay for Vascular cell adhesion molecule 1 (VCAM1) Biomarker Activity (AID 2282999); settings: BioMAP 3C HUVEC, VCAM1 ELISA, cytokine-stimulated; actives raise or lower the signal
Procedure, shortened: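 Endothelial cells from human umbilical vein are treated with test chemical. At 24 h, VCAM-1 is measured by ELISA, and responses in either direction are fitted relative to DMSO.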

[17] = BSK_4H_Eotaxin3: BioMAP Diversity Plus: 4H Assay for Eotaxin 3 Biomarker Activity (AID 2283000); settings: primary human endothelial cells (HUVEC); actives raise or lower the signal
Procedure, shortened: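 Chemicals were added to human umbilical vein endothelium cultures, and Eotaxin-3 was quantified by ELISA at 24 h. Values were derived by bidirectional fitting with DMSO serving as negative control and activity baseline.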

[18] = ATG_NRF2_ARE_CIS: Attagene CIS-FACTORIAL HepG2 Assay for human Nuclear Factor Erythroid 2 Related Factor 2 (NFR2) response to Antioxidant Response Elements (ARE) (AID 2282992); settings: HepG2 Attagene ARE/NRF2 reporter, transcription factor activity; actives raise or lower the signal
Procedure, shortened: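 Multiplexed reporter mRNA profiling in HepG2 after a 24 h chemical exposure. Curves fitted in both directions relative to DMSO negative control.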

[19] = biological target: Hepatocyte nuclear factor 4-alpha (Homo sapiens) (UniProt P41235); test: ATG_HNF4a_TRANS: Attagene TRANS-FACTORIAL HepG2 Assay for human Hepatocyte Nuclear Factor 4 alpha (HNF4a) (AID 2282982; active means hit-call score of the fitted dose curve at least 0.9, where 1 is the maximum); settings: HepG2 HNF4a transactivation reporter, mRNA readout
Sequence of Hepatocyte nuclear factor 4-alpha (Homo sapiens) (P41235 whole entry, looked up, the tested form may be a part): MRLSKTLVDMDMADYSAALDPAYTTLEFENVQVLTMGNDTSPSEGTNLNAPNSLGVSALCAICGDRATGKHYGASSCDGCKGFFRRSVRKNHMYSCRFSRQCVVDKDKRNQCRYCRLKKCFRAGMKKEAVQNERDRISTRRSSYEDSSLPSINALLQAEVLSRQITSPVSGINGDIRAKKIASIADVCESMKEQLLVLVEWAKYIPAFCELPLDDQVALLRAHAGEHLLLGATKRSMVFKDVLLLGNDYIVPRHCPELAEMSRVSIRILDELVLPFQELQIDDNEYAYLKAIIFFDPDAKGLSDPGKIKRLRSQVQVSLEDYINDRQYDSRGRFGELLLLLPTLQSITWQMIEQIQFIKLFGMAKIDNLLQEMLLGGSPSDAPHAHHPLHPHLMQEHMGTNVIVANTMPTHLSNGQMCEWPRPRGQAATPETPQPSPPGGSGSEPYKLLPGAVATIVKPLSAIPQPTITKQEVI
Procedure, shortened: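 Readout is fluorescent reporter-transcript fragments resolved by capillary electrophoresis after RT-PCR from HepG2 cells dosed for 24 h. Cells carried transfected GAL4-UAS reporter constructs measuring exogenous NR-GAL4 chimera activity; DMSO served as baseline.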

[20] = biological target: Myc proto-oncogene protein (Homo sapiens) (UniProt P01106); test: ATG_Myc_CIS: Attagene CIS-FACTORIAL HepG2 Assay for human Myelocytomatosis (Myc) Proto-Oncogene Transcription Factor (AID 2282990); settings: HepG2, Attagene cis-reporter transcription factor activity; actives raise or lower the signal
Sequence of Myc proto-oncogene protein (Homo sapiens) (P01106 whole entry, looked up): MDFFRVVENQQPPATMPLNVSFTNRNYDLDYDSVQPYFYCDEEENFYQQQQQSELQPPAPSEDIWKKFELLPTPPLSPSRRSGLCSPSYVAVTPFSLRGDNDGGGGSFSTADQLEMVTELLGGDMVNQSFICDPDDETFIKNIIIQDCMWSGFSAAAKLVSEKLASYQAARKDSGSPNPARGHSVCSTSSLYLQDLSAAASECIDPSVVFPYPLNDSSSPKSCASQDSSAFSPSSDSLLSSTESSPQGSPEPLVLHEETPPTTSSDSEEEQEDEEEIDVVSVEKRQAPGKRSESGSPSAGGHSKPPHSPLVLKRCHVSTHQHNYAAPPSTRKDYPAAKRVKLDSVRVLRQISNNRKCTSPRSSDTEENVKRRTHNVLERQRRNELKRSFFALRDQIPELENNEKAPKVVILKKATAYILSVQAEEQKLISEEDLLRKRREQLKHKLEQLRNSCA
Procedure, shortened: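 HepG2, transient MRTU transfection (cis promoters, endogenous TFs); 24 h dosing; TriZol RNA → oligo(dT) RT → PCR → 6-FAM primer extension → HpaI cut → CE. Bidirectional fit vs DMSO.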

Measured: AC50

FC(F)(F)C(F)(F)C(F)(F)C(F)(F)C(F)(F)C(F)(F)I
inactive: [1] | [2] | [3] | [4] | [5] | [6] | [7] | [8] | [9] | [10] | [11] | [12] | [13] | [14] | [15] | [16] | [17]

C[C@@H](Oc1ccc(CNC(=O)c2cccnc2Oc2ccc3c(c2)OCO3)c(F)c1)C(=O)O
inactive: [1] | [2] | [4] | [5] | [6] | [7] | [8] | [9] | [10] | [11] | [18] | [12] | [14] | [15] | [16] | [17]

O=C(O)c1cccc(C(=O)O)c1
inactive: [1] | [2] | [4] | [19] | [6] | [8] | [9] | [10] | [20] | [18] | [12] | [14] | [15] | [16] | [17]

COc1cc(C(C)C)c2c(c1)S(=O)(=O)N(COc1cc(=O)n3cccc(OCCN4CCCCC4)c3n1)C2=O
inactive: [1] | [19] | [6] | [7] | [8] | [9] | [14]
active: [2] 4.68 µM | [10] 3.64 µM | [11] 10.3 µM | [18] 1.29 µM | [12] 4.34 µM | [15] 2.89 µM | [16] 5.38 µM | [17] 8.57 µM

FC(F)=C(F)C(F)(F)C(F)(F)C(F)(F)C(F)(F)C(F)(F)C(F)(F)F
inactive: [1] | [2] | [3] | [6] | [7] | [8] | [9] | [10] | [20] | [11] | [12] | [13] | [14] | [15] | [16] | [17]
active: [12] 267 µM

COc1cc2c(c(OC)c1OC)-c1ccc(OC)c(=O)cc1[C@@H](NC(C)=O)CC2
inactive: [1] | [2] | [3] | [4] | [5] | [8] | [10] | [11] | [12] | [14]
active: [9] 257 nM | [15] 0.149 µM | [16] 0.404 µM | [17] 0.148 µM

O=S(=O)(O)CCC(F)(F)C(F)(F)C(F)(F)C(F)(F)C(F)(F)C(F)(F)F
inactive: [1] | [2] | [3] | [4] | [19] | [5] | [6] | [7] | [8] | [9] | [10] | [11] | [12] | [13] | [14] | [15] | [16] | [17]

OCCC(F)(F)C(F)(F)C(F)(F)C(F)(F)F
inactive: [1] | [2] | [3] | [4] | [19] | [5] | [6] | [7] | [8] | [9] | [10] | [11] | [12] | [13] | [14] | [15] | [16] | [17]
